# Data from PubChem BioAssay (NCI).
# “And” between values parts separate entries of the source, which are not always exact repeats. Equal values may be shown once. About 79,000 compounds went through this panel and 15% of them were active in at least one assay; those are over-represented in the sample as a whole. Values without a mark were called inactive. The source made the active and inactive calls. Rule as the data show it: active = growth inhibition above about 70%; inactive = the rest.
# Experiments:
# [1] = NCI Yeast Anticancer Drug Screen. Data for the rad50 strain (AID 155);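 also: 0% = growth of vehicle-only cultures of the same strain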; conditions: S. cerevisiae rad50 strain growth inhibition; at 50.0 µM; hits give high values
# Summary of the method: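 Readout: growth inhibition relative to vehicle-treated cultures. Compound exposure was carried out in a genetically defined yeast strain deficient in DNA damage repair.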
# [2] = NCI Yeast Anticancer Drug Screen. Data for the mec2-1 strain (AID 157); conditions: S. cerevisiae mec2-1 strain, at 50.0 µM, hits give high values
# Summary of the method: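 Growth inhibition is read against vehicle-treated controls after compound exposure of the mec2-1 yeast strain, which is defective in DNA damage repair or cell cycle control.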
# [3] = NCI Yeast Anticancer Drug Screen. Data for the sgs1 mgt1 strain (AID 161);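 also: 0% = growth of cultures given vehicle only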; conditions: S. cerevisiae sgs1 mgt1 strain, at 50.0 µM, hits give high values
# Summary of the method: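 Growth of a repair-deficient yeast mutant was monitored after compound treatment and expressed as inhibition relative to vehicle-treated cultures.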
# [4] = NCI Yeast Anticancer Drug Screen. Data for the cln2 rad14 strain (AID 165);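 also: 0% = growth equal to vehicle treated cultures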; conditions: S. cerevisiae cln2 rad14 strain, at 50.0 µM, hits give high values
# Summary of the method: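 Growth inhibition, relative to vehicle-treated controls, is the read-out. The test organism is a yeast strain with defined genetic alterations, cln2 rad14.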
# [5] = NCI Yeast Anticancer Drug Screen. Data for the bub3 strain (AID 167); conditions: S. cerevisiae bub3 mutant strain, at 50.0 µM, hits give high values
# Summary of the method: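 Readout: yeast growth inhibition, expressed relative to vehicle-only wells. The test organism is a mutant strain from a panel with lesions in DNA repair or checkpoint genes.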
# [6] = NCI Yeast Anticancer Drug Screen. Data for the mlh1 rad18 strain (AID 175); conditions: S. cerevisiae mlh1 rad18 strain growth inhibition; at 50.0 µM; hits give high values
# Summary of the method: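 Cells of a genetically altered yeast strain, deficient in DNA damage repair, were treated with compound. Their growth was then compared with that of vehicle-treated cultures to give inhibition.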
SMILES,growth inhibition [1],growth inhibition [2],growth inhibition [3],growth inhibition [4],growth inhibition [5],growth inhibition [6]
O=C(Cc1ccccc1)OC1CCCC1,14.6%,-4.6%,-7.15%,-39%,-3.3%,19%
CC1(C)N=C(N)N=C(N)N1c1ccc(CCCCc2ccc(S(=O)(=O)F)c(Cl)c2)c(Cl)c1,99.2% (active),99.5% (active),99.4% (active),99.2% (active),99.3% (active),99.3% (active)
OC[P+](CO)(CO)CO,-2.8%,1.05%,-8.15%,-24.9%,14.7%,-5.9%
COc1cccc(C2(C#N)CCN(C)CC2)c1,28.1%,23.1%,22.7%,-7.45%,12.7%,62.5%
C[N+](C)(C)CC1CCCCCCCCCCC1=O (stereo unspecified),-4.85%,-10.4%,-25.2%,7.75%,-16.4%,-9.75%
C[N+](C)(C)CC(CC(=O)[O-])C1CC1 (stereo unspecified),3.7%,-7.8%,-18.6%,2.1%,-19.1%,-19.1%
CCOC(=O)C1C2(C)NC(=O)C1(Cc1ccccc1)c1ccc(O)cc1O2 (stereo unspecified),4.05%,3.1%,-13.1%,0.05%,2.5%,-1.05%
COP1(=S)OCC(C(C)(C)C)CO1 (stereo unspecified),7.1%,1.2%,-2.1%,-14.4%,25.9%,-3.55%
CCOP(=O)(OCC)C(F)(F)CC1CCCCC1,-17.1%,-25.6%,-19.4%,-59%,26.2%,-9.85%
CC12OCCN1CCO2,10.9%,-3.25%,11.8%,5.45%,12.8%,4%
ClCCCCCCCCCCCl,10.9%,-2.55%,-13.2%,-11.8%,-15.2%,-8.8%
CC1C(C(=O)c2ccc(-c3ccccc3)cc2)N1C(C)(C)C (stereo unspecified),-10.4%,10.2%,7.75%,23.4%,1.15%,-11.8%
CCCC[As](CCCC)SC1OC(COC(C)=O)C(OC(C)=O)C(OC(C)=O)C1OC(C)=O (stereo unspecified),98.6% (active),98.7% (active),98.8% (active),96.9% (active),98.5% (active),98.1% (active)
C=CCN1CCC23c4c5ccc(O)c4OC2C(=NN=C2CCC4(O)C6Cc7ccc(O)c8c7C4(CCN6CC=C)C2O8)CCC3(O)C1C5 (stereo unspecified),3.4%,2.5%,10%,27.4%,2.1%,32.2%
CCC(=O)c1ccc(C)cc1,-11.5%,1.2%,-10.4%,-16.7%,4.2%,-3.45%
[CH3][Sn]([CH3])([CH3])[O]C(=O)CNC(=O)c1ccccc1,-8.55%,-4.1%,-2.3%,27.9%,4.25%,-0.3%
c1ccc(CCN2CCOCC2)nc1,17.3%,1.6%,-8.95%,52%,4.55%,3.85%
NC(=Nc1ccccc1)N/N=C/c1c[nH]c2ccccc12,-15.2%,-14.9%,-20.2%,3.45%,-7.15%,-50%
COc1cccc(NC2=NCCO2)c1,-17.1%,-1.2%,-5.95%,3.8%,-2.2%,-12.2%
NCCc1cc2c3c(c1)CCCN3CCC2,96.5% (active),96.5% (active),94.5% (active),88.7% (active),94.9% (active),98.2% (active)
c1ccc2c(c1)cc1ccc3cccc4ccc2c1c34,-6.9%,-14.9%,7.15%,15.5%,14.4%,9.9%

SMILES,growth inhibition [1],growth inhibition [2],growth inhibition [3],growth inhibition [4],growth inhibition [5],growth inhibition [6]
N#CCc1ccccc1,8.5% and -45.5%,17.6% and 3.2%,-7.35% and -21.4%,13.7% and 5.6%,15.4% and -1.05%,4.85% and -6.65%
C=CC(=O)OCCN(C)C,1.5%,-4.65%,-4.4%,-0.25%,2.1%,1.65%
Clc1cc[c]([Pb]([Cl])([Cl])[c]2ccc(Cl)cc2)cc1,22.9%,17%,27.9%,52.2%,36.5%,13.7%
O=C(NC(CSC(c1ccccc1)(c1ccccc1)c1ccccc1)C(=O)O)OCc1ccccc1 (stereo unspecified),63.7%,99.5% (active),98.5% (active),51.9%,47.6%,58.8%
NC1(P(=O)(O)O)CCCCC1,2.5%,-3%,-22.4%,-52%,-31.6%,-10.5%
COc1ccc2c(c1)CC(CN1CCC3(CC1)C(=O)NCN3c1ccccc1)O2 (stereo unspecified),76.7% (active),57%,86.4% (active),79% (active),55.5%,78.5% (active)
NCCN.NCCN.O=C([O-])C(=O)[O-].[Cl-].[Co+3],-22.4%,-16.7%,-31.8%,-0.45%,-24.6%,-29.8%
CC(Cl)(Cl)[N+](=O)[O-],33.7%,-22.5%,-8.05%,-60.1%,-10.2%,21.1%
COP(=O)(OC)/C(=C/c1c[nH]c2ccccc12)C(=O)O,-12.7%,-71.6%,-55.9%,-34.9%,-20.7%,-32.2%
CCOP(=O)(OCC)Oc1cc(C)c(Cl)c(C)c1,10.2%,-16.7%,4.15%,18.4%,16.9%,-8.35%
C=C[CH2][Sn]([CH2]C=C)([c]1ccccc1)[c]1ccccc1,47.6%,18.6%,28.8%,6.7%,-7.55%,16.4%
O=C1C=CC=C[C@@H]2C(C3OCCO3)CC[C@H]12.[C-]#[O+].[C-]#[O+].[C-]#[O+].[Fe] (stereo partly specified),4.3%,14.8%,-7.3%,23.1%,7.5%,4.75%
O=c1oc2ccccc2c(O)c1C(c1cnc2ccccc2c1)c1c(O)c2ccccc2oc1=O,33.4%,40.2%,12.7%,26.2%,-5.7%,47%
CN1CCN(Cc2ccccc2)C(C#N)C1 (stereo unspecified),-2.6%,-8.75%,-0.35%,-25.9%,-17.4%,-11.7%
CN1C(=O)N(C)P1(Cl)(Cl)Cl,18.6%,-6.15%,3.15%,-36.6%,0.2%,-14.9%
CC(=O)c1ccc(NC(O)C(Cl)(Cl)Cl)cc1 (stereo unspecified),5.75%,18.9%,-0.25%,-12.2%,18.8%,22.4%
CC1OP(=S)(N2C(=O)c3ccccc3C2=O)OC2CCCCC12 (stereo unspecified),11.8%,15.6%,4.4%,-26.4%,10.2%,-5.9%
OC(c1ccccc1)C1CCCCN1 (stereo unspecified),-7.95%,-7.2%,9.8%,-12.3%,11.2%,-17.6%
CCOC(=O)/C(=C\c1ccc(C(F)(F)F)cc1)[Se]c1ccccc1,26.6%,-34.1%,9.35%,13.8%,-2.5%,-0.3%
CCC[CH2][Sn]([CH2]CCC)([CH2]CCC)[CH2]S(=O)(=O)O,99.3% (active),98.8% (active),98.9% (active),98.2% (active),99.4% (active),99% (active)
